Measurements: PubChem BioAssay (NCI)
Compounds without any hit were thinned out: in the full panel of roughly 79,000, 15% have a hit. Cut-off read from the data, not from the text of the source: active = growth inhibition above about 70%; inactive = the rest.

What was measured:
[1] = NCI Yeast Anticancer Drug Screen. Data for the rad50 strain (AID 155);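 note: 0% = growth of vehicle-only cultures of the same strain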; settings: S. cerevisiae rad50 strain growth inhibition; at 50.0 µM; stronger effect = higher value
Summary of the method: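 Relative growth inhibition (compound vs vehicle) was measured in yeast with a defined repair-gene alteration.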

[2] = NCI Yeast Anticancer Drug Screen. Data for the mec2-1 strain (AID 157); settings: S. cerevisiae mec2-1 strain, at 50.0 µM, stronger effect = higher value
Summary of the method: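 Each compound was tested on mec2-1 yeast, a strain altered in DNA damage repair or cell cycle control. Growth inhibition is reported relative to vehicle.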

[3] = NCI Yeast Anticancer Drug Screen. Data for the sgs1 mgt1 strain (AID 161);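 note: 0% = growth of cultures given vehicle only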; settings: S. cerevisiae sgs1 mgt1 strain, at 50.0 µM, stronger effect = higher value
Summary of the method: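 Genetically altered yeast, compound exposure, growth inhibition relative to vehicle.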

[4] = NCI Yeast Anticancer Drug Screen. Data for the cln2 rad14 strain (AID 165);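 note: 0% = growth equal to vehicle treated cultures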; settings: S. cerevisiae cln2 rad14 strain, at 50.0 µM, stronger effect = higher value
Summary of the method: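 Test compounds were added to cln2 rad14 yeast cultures; inhibition of growth was then determined by comparison with vehicle treatment.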

[5] = NCI Yeast Anticancer Drug Screen. Data for the bub3 strain (AID 167); settings: S. cerevisiae bub3 mutant strain, at 50.0 µM, stronger effect = higher value
Summary of the method: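 Screening used yeast with an engineered genetic alteration affecting cell cycle control. Compound-exposed cultures were compared with vehicle cultures, and reduced growth was taken as inhibition.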

[6] = NCI Yeast Anticancer Drug Screen. Data for the mlh1 rad18 strain (AID 175); settings: S. cerevisiae mlh1 rad18 strain growth inhibition; at 50.0 µM; stronger effect = higher value
Summary of the method: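 Inhibition values reflect reduced growth of mutant yeast versus vehicle-treated controls following compound exposure; the mutations affect DNA damage repair.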

Measured: growth inhibition

Cc1cc(C)c2c(c1)Nc1ccccc1P2c1ccccc1 (centres undefined)
inactive: [1] 11.2% | [2] 14.2% | [3] 48.2% | [4] 31.1% | [5] 44.6% | [6] 53.6%

CN(Cc1c(O)ccc2ccccc12)Cc1c[nH]c2ccccc12
inactive: [1] 20.4% | [2] -13.8% | [3] 0.5% | [4] -46.5% | [5] 6.9% | [6] 13.4%

Cc1ccc(/C([O-])=C(/C(=S)Nc2ccccc2)[n+]2ccccc2)cc1
inactive: [1] -5.3% | [2] 22% | [3] 7.55% | [4] -22.1% | [5] 18.1% | [6] 13.1%

O=C(NCCCCNCCCNC(=O)c1ccc([N+](=O)[O-])cc1)c1ccc([N+](=O)[O-])cc1
inactive: [1] -5.5% | [2] 4.1% | [3] -11.1% | [4] -26.3% | [5] 4.4% | [6] -11.4%

COn1c(-c2ccccc2)nc2c1C(=O)N(C)CN2C
inactive: [1] -14.2% | [2] 1.7% | [3] 7.3% | [4] -47.8% | [5] -6.9% | [6] 5.4%

O=c1c2ccccc2oc2cc([N+](=O)[O-])cc([N+](=O)[O-])c12
inactive: [1] -15.9% | [2] -16.2% | [3] -14.4% | [4] 38.4% | [5] 0.9% | [6] -60.6%

CCOc1ccc(C(C)(C)c2cc3c(cc2OC)OCO3)cc1
inactive: [1] -16.2% | [2] -27.8% | [3] -39.9% | [4] -24.8% | [5] -21.9% | [6] -6.45%

COc1ccc(C(O)(c2ccccc2C)c2ccccc2OC)cc1 (centres undefined)
inactive: [1] 16.1% | [2] -2.4% | [3] 4.2% | [4] -10.8% | [5] 20.7% | [6] 27.9%

COc1c(CO)cc(C)cc1CO
inactive: [1] 4.15% | [2] -0.5% | [3] -6.95% | [4] 3.05% | [5] -0.7% | [6] 0.5%

CSCC(=O)c1ccccc1
inactive: [1] 17.4% | [2] 6.55% | [3] 9.25% | [4] -6.3% | [5] 2.15% | [6] 5.3%

CCCC1OC(c2ccc(OC)cc2)OCC1CC (centres undefined)
inactive: [1] 2.65% | [2] 0.95% | [3] -0.3% | [4] -16.4% | [5] 30.9% | [6] -0.75%

COc1ccc(C(=O)NNC(=O)c2ccccc2)cc1
inactive: [1] 11.9% | [2] -42.5% | [3] -14.8% | [4] 10.1% | [5] -1.1% | [6] -14.2%

Cc1cc(C)cc(N)c1
inactive: [1] 1.7% | [2] -29.9% | [3] -5.1% | [4] -8.85% | [5] -5.25% | [6] -10%

CC(=O)Oc1ccc(-c2ccccc2)cc1
inactive: [1] 23.3% | [2] 20.8% | [3] 16% | [4] 3.1% | [5] 18% | [6] 26.3%

Cc1[nH]n(C(=O)c2ccc(Cl)cc2)c(=O)c1/C=C1\C(O)=CC(=O)c2ccccc21
inactive: [1] 31.6% | [2] -6.85% | [3] 18.7% | [4] -19.6% | [5] 30.7% | [6] 16.9%

NS(=O)(=O)c1cccc(C(F)(F)F)c1
inactive: [1] -7.95% | [2] -37.9% | [3] -13.6% | [4] -21.7% | [5] -16.4% | [6] -7.2%

CC(=O)NC(CC(=O)O)C(=O)Nc1ccccc1 (centres undefined)
inactive: [1] 13.8% | [2] 36.8% | [3] 16.6% | [4] 13.6% | [5] 8.9% | [6] 13.4%

COc1ccc(Cc2cc(N=O)c(OC)cc2O)cc1
inactive: [1] -12.4% | [2] -7.3% | [3] 1.15% | [4] -21.5% | [5] -3.6% | [6] -10.7%

c1ccc2c(c1)oc1cc3c(cc12)n1nnnc1c1cccn31
inactive: [1] 9% | [2] -1.25% | [3] -3.45% | [4] 16.4% | [5] 4.6% | [6] -7.8%

O=c1[nH]c(-c2ccc(-c3nc4cc([N+](=O)[O-])ccc4c(=O)[nH]3)cc2)nc2cc([N+](=O)[O-])ccc12
inactive: [1] -33% | [2] -13.8% | [3] -26.7% | [4] -6.9% | [5] -24.5% | [6] -13.3%

Cc1ccc(-c2c(C#N)c(S)n(NS(=O)(=O)c3ccc(C)cc3)c(=O)c2C#N)cc1
inactive: [1] 46.1% | [2] 57.3% | [3] 59.9% | [4] 28.6% | [5] 39.6% | [6] 59.9%

CN1C(=O)C(Cc2cnc[nH]2)NC1=S (centres undefined)
inactive: [1] 11.5% | [2] 25.1% | [3] 22.6% | [4] -7.5% | [5] 10.7% | [6] 1.1%

COC(=O)C(C)(C#N)/C(C)=C/C(C)C (centres undefined)
inactive: [1] -12.7% | [2] -20.9% | [3] -12.8% | [4] -3.9% | [5] -24.8% | [6] -33%

NNC(=O)C1=NN(c2ccccc2)C(=O)C1
inactive: [1] 39.3% | [2] 12.8% | [3] 33.6% | [4] -12.9% | [5] 36.8% | [6] 42.1%

COc1cc(Br)cc2nc(-c3cccs3)oc12
inactive: [1] -15.3% | [2] -46.9% | [3] -62.2% | [4] -24.6% | [5] -8.1% | [6] -32.5%

OC(c1ccccc1)(c1ccccc1)c1nc2ccccc2[nH]1
inactive: [1] 2.7% | [2] -1.75% | [3] 14.2% | [4] -19.8% | [5] -0.1% | [6] -0.9%

COc1ccc(C(=O)Nc2ccccc2C#N)cc1
inactive: [1] -0.15% | [2] -4.5% | [3] -9.25% | [4] -1.25% | [5] 1.55% | [6] -3.8%

CCO/C=C1/N=C(c2ccc3ccccc3c2)OC1=O
inactive: [1] 35.9% | [2] 9.8% | [3] 13.3% | [4] -23.7% | [5] -32.2% | [6] 14%

COc1ccc(CN2CCCN(Cc3ccc(OC)cc3OC)C2c2cccc(OC)c2O)c(OC)c1
inactive: [1] 20.6% | [2] 16.6% | [3] 12.6% | [4] 16% | [5] -6.5% | [6] 6.5%

CCOCCOc1nc(C)cc(C)c1C#N
inactive: [1] -30.9% | [2] -41.5% | [3] -8.05% | [4] -6.4% | [5] -29.5% | [6] -20.9%

OC1CNc2c(ccc3ccccc23)C1 (centres undefined)
inactive: [1] 10.7% | [2] -26.4% | [3] -13.4% | [4] -17% | [5] -38% | [6] -6.25%

CC(=O)C(CCC#N)(CCC#N)C(=O)Nc1ccccc1
inactive: [1] -9% | [2] 10.5% | [3] 3.35% | [4] -6% | [5] -2.05% | [6] -21.5%

O=C1CSc2ccncc2N1
inactive: [1] 13.8% | [2] 2.9% | [3] 13.5% | [4] 11.4% | [5] 15.2% | [6] 24.1%

Cn1cnc2cc([N+](=O)[O-])ccc21
inactive: [1] -9.6% | [2] -7.95% | [3] -32.2% | [4] -24.6% | [5] -9.6% | [6] 8.8%

C/C(CC(=O)Nc1cccc(Cl)c1C)=N\NC(=O)c1ccncc1
inactive: [1] 6.05% | [2] -2.3% | [3] -6.2% | [4] -2% | [5] -0.5% | [6] 0.95%

Fc1cccc(Cl)c1CSc1n[nH]c(C(F)(F)F)n1
inactive: [1] -4.65% | [2] -24.1% | [3] 10.5% | [4] 3.2% | [5] 11.1% | [6] 2.45%

Cc1ccc(C(=O)OC2C3(C)CCC(C3)C2(C)C)cc1 (centres undefined)
inactive: [1] 15.9% | [2] 18.3% | [3] 14.3% | [4] -37.2% | [5] 10.2% | [6] -0.15%

CC(=O)Nc1ccc2c(c1)C(=O)c1cc(Cl)ccc1-2
inactive: [1] 0.25% | [2] -6.05% | [3] 5.75% | [4] -28.1% | [5] -2.05% | [6] -9.35%

CC12CCC(O)CC1=CCC1C2CCC2(C)C1CCC21SCCS1 (centres undefined)
inactive: [1] 2.35% | [2] 9.7% | [3] 20.2% | [4] 14.4% | [5] 13.8% | [6] 13%
